The text below walks through data of PubChem BioAssay (NCATS).

Each structure is given as a SMILES string. Results filed as inconclusive are left out. The source made the active and inactive calls. Unless noted, calls come from the whole dose curve; as a rule, active = well fitted curve in the direction sought with a large enough effect; inconclusive = small, poorly fitted or top-dose-only effect, or another doubt; inactive = no such curve, though single readings can be large; an effect the other way counts as inactive or inconclusive.

In experiment [1] the target is Atrial natriuretic peptide receptor 2 (Homo sapiens) (UniProt P20594). Put plainly: Natriuretic polypeptide receptor (hNpr2) antagonism - Pilot subtype selectivity assay (AID 1347050; calls by dose curve). In short, it runs like this: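 Luminescence from a genetically encoded cGMP luciferase biosensor in hNpr2-expressing HEK293 cells is read before and 20 min after adding 1 nM hNppC. Test compounds, in interplate 1:5 titrations, are added 30-50 min ahead of the agonist.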

Experiment [2] is described as follows: NS1 protein of Zika virus - qHTS assay to identify small molecule inhibitors in human HEK 293 cells (AID 1347053). Note: series mostly up to about 46 µM; nearly all actives have a fitted effect of over 55% in size. In short, it runs like this: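 Readout was TR-FRET using paired anti-NS1 antibodies after 24 h infection of HEK 293 cells with ZIKV MR766 (MOI = 0.5). Compound preceded virus by 1 h; reduced signal reflects lower NS1 expression.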
For orientation: qHTS replaces the single test concentration by a dilution series.

Experiment [3] concerns the target T1, Tyrosine-protein phosphatase non-receptor type substrate 1 (Homo sapiens) + Leukocyte surface antigen CD47 (Homo sapiens) (UniProt P78324+Q08722). The experiment in a line: CD47-SIRPalpha protein protein interaction - LANCE assay qHTS validation (AID 1347057; active = well fitted curve in the direction sought with a large enough effect in the signal ratio, with a control signal flat, not every such curve was filed as active; the % refers to the signal ratio; note: series mostly up to about 38 µM). The procedure, abridged:
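Inhibition of soluble CD47/SIRPalpha ectodomain association by titrated compounds, measured as 665/615 nm time-resolved FRET ratio after sequential 30 min room-temperature incubations.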
(In general: In TR-FRET formats the signal depends on donor and acceptor labels being close together.)

The target in experiment [4] is T1, Tyrosine-protein phosphatase non-receptor type substrate 1 (Homo sapiens) + Leukocyte surface antigen CD47 (Homo sapiens). Put plainly: CD47-SIRPalpha protein protein interaction - Alpha assay qHTS validation (AID 1347059).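 Note: bead proximity luminescence from CD47 binding SIRPalpha after compound preincubation with SIRPalpha.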 In short, it runs like this: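 SIRPalpha-biotin 25 nM + cpd, 30 min RT, dark; add CD47-His 12.5 nM, 30 min; add Ni-NTA/SAV beads 10 ug/mL, 30 min; AlphaScreen. Buffer PBS pH 7.4 + 0.05% IGEPAL CA-630. Non-biotinylated SIRPalpha as control inhibitor.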

Experiment [5] has as its target Parathyroid hormone/parathyroid hormone-related peptide receptor (Homo sapiens) (UniProt Q03431). Put plainly: qHTS for PTHR1 Agonists: Optimization Screen against the NCGC LOPAC library (AID 1347079).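 Note: GloSensor cAMP luminescence in HEK-293 GP2 cells expressing human PTHR1 with IBMX.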 The procedure, abridged: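 HEK-293 GP2 cells, PTHR1 + GloSensor cAMP; 3000 cells/well, o/n. Luciferin + IBMX 0.5mM each (stock), 1 hr 37C. Cpd titration, 1 hr 37C. Lum after 15 min RT. Ctrl M-PTH(1-15) top 10uM.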

Experiment [6] can be described thus: qHTS of pediatric cancer cell lines to identify multiple opportunities for drug repurposing: Primary screen for TC32 cells (AID 1347089). Note: nearly all actives have a fitted effect of over 60% in size. In short, it runs like this: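 TC32 cells, 500-1,000/well in growth medium, compound-treated 48 h at 37 °C; viability from CellTiter-Glo luminescence. Primary screen: MIPE 11-point (0.78 nM–46 µM final), NPC 8-point (0.59 nM–46 µM final); confirmatory at 11-point dilutions.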

The nature of experiment [7]: qHTS of pediatric cancer cell lines to identify multiple opportunities for drug repurposing: Primary screen for DAOY cells (AID 1347090). Note: nearly all actives have a fitted effect of over 55% in size. Note: potency is the fitted concentration of half-maximal effect. In short, it runs like this:
(§1)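 Viability measured as metabolically active cells via CellTiter-Glo luminescence following 48 hours of compound exposure, 11-point dilutions in confirmatory testing. 500-1,000 cells/well plated 5 hours before dosing; controls were DMSO and 2.3 µM bortezomib.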

Experiment [8] in a line: qHTS of pediatric cancer cell lines to identify multiple opportunities for drug repurposing: Primary screen for SJ-GBM2 cells (AID 1347091). Note: potency is the fitted concentration of half-maximal effect. The procedure, abridged:
as §1

A short description of experiment [9]: P-glycoprotein substrates identified in KB-8-5-11 adenocarcinoma cell line, qHTS therapeutic library screen (AID 1346987). Note: potency is the fitted concentration of half-maximal effect; nearly all actives have a fitted effect of over 65% in size. In short, it runs like this:
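Luminescence from CellTiter-Glo, read 5 min after addition, quantified survival of KB-8-5-11 (P-gp-overexpressing) cells exposed to compounds for 72 h. AC50 was derived from concentration-response curves.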

Experiment [10] is described as follows: qHTS of pediatric cancer cell lines to identify multiple opportunities for drug repurposing: Primary screen for A673 cells (AID 1347092). Note: potency is the fitted concentration of half-maximal effect; nearly all actives have a fitted effect of over 45% in size. The procedure, abridged: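 A673 cells (500-1,000 cells/well) were treated 48 hours at 37 degrees C with compounds at 11-point (0.78 nM to 46 µM) or 8-point (0.59 nM to 46 µM) dilutions. Viability read by CellTiter-Glo luminescence; concentration-response curves fitted.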

T1 sequence (P78324 whole entry, looked up, the tested form may be a part): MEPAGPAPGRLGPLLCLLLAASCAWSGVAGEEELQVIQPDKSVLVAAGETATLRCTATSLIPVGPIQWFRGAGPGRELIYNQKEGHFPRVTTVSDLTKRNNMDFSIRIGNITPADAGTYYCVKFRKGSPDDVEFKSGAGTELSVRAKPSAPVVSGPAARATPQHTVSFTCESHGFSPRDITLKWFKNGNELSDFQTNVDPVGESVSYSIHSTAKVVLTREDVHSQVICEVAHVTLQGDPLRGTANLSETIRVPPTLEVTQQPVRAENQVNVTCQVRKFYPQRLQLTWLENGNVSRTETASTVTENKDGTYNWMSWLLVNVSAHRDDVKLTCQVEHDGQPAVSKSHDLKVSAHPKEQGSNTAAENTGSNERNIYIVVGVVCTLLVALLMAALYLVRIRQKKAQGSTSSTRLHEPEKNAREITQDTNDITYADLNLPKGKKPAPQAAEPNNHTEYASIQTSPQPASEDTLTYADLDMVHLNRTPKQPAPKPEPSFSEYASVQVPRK
T1 sequence (Q08722 whole entry, looked up, the tested form may be a part): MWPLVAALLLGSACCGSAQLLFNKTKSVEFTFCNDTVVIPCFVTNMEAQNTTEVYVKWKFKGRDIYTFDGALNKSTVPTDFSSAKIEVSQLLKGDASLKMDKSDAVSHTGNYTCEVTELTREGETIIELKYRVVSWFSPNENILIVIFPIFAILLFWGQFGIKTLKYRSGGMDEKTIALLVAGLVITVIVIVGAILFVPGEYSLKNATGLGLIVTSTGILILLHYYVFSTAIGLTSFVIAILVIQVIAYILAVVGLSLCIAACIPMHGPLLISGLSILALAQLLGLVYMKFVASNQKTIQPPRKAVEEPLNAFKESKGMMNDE
Chain of Parathyroid hormone/parathyroid hormone-related peptide receptor (Homo sapiens) (Q03431 whole entry, looked up): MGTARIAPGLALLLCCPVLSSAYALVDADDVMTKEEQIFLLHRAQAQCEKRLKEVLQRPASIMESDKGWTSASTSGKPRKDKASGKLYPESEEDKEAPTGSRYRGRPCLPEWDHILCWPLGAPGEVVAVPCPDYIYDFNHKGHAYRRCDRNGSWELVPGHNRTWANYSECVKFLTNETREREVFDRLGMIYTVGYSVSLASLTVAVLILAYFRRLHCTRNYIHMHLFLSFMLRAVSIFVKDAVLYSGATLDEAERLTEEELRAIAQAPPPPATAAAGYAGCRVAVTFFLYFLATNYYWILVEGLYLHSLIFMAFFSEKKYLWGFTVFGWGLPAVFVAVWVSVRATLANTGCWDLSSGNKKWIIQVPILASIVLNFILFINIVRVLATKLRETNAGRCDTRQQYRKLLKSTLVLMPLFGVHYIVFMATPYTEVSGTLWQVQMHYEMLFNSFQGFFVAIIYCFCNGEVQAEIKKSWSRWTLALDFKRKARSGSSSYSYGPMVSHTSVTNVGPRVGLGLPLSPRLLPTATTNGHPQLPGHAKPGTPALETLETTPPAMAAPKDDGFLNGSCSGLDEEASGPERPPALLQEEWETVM
Chain of Atrial natriuretic peptide receptor 2 (Homo sapiens) (P20594 whole entry, looked up): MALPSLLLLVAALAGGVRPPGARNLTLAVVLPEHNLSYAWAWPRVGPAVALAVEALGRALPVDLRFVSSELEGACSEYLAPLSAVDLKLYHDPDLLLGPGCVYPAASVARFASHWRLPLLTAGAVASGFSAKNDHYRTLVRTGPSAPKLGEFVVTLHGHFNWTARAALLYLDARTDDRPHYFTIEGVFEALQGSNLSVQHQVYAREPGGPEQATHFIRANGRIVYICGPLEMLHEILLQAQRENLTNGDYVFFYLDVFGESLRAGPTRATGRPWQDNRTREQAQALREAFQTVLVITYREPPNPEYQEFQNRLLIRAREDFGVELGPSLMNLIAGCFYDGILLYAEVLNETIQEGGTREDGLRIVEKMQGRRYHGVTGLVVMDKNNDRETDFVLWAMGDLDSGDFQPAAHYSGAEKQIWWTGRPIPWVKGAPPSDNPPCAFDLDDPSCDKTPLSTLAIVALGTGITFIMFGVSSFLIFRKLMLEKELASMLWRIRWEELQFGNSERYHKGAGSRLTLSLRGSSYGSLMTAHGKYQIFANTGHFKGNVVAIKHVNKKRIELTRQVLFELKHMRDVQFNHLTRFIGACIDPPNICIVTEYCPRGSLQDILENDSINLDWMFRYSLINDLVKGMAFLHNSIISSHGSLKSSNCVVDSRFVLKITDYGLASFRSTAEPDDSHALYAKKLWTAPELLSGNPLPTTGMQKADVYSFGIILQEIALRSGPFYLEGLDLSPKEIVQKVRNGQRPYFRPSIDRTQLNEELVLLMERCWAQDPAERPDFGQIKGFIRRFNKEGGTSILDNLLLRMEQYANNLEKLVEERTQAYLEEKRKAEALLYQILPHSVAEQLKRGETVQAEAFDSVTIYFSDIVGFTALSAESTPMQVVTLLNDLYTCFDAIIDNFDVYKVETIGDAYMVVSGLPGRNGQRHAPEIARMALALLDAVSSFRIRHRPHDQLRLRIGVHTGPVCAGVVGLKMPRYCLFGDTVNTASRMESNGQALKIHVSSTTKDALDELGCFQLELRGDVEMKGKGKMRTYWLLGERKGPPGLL

As to `O=C1NC(=O)/C(=C/c2ccc3c(c2)OC(F)(F)O3)S1`, the Potency result in experiment [1], in experiment [2] and in experiment [4] was “inactive” each time. The outcome in [3] and in [5] was inactive.
For `C/C(=C(/OCCOc1ccc(Cl)cc1)c1ccc(Cl)cc1Cl)n1ccnc1`, the Potency entry in experiment [2], in [6], in experiment [7] and in experiment [8] was “inactive” in each case.
Regarding `CC(=O)N1CCN(c2ccc(O)cc2)CC1`, the Potency entry in experiment [2], in experiment [6], in experiment [7] and in [8] was “inactive” each time.
As for `CN1CCC(N(Cc2cccs2)c2ccccc2)CC1`, the Potency result in [2] and in experiment [6] was “inactive” in each case.
As to `O=C(Nc1ccc(Cl)cc1)Nc1ccc(Cl)c(C(F)(F)F)c1`, the Potency in experiment [9] is 20.6 µM (active); in experiment [7] it was 13.3 µM (active); in experiment [8], 3.35 µM (active); in [10], 21.1 µM (active).
For `CCS(=O)(=O)c1ccc(OC)c(C(=O)OC)c1`, the Potency result in experiment [2], in experiment [6], in [7] and in [8] was “inactive” in each case.
Take `Cc1coc2ccccc2c1=O`: the Potency entry in experiment [2], in [6], in experiment [7] and in experiment [8] was “inactive” in each case.
In the case of `C[C@@H]1C[C@H]2[C@@H]3CCC4=CC(=O)C=C[C@]4(C)[C@@]3(F)[C@@H](O)C[C@]2(C)[C@@]1(O)C(=O)COC(=O)c1ccncc1`, the Potency result in experiment [2], in experiment [6], in [7] and in experiment [8] was “inactive” in each case.
